Rows were chosen to be rich in hits. Some 12% of all compounds tested hit in one or more screens of this group.
G9a block: qHTS Assay for Inhibitors of Histone Lysine Methyltransferase G9a | AID 504332, 2011 | Potency, µM (titrated, usually from 102 µM), without a hit: top-dose activity, negative = inhibition, most hits filed as inhibitors | 350,000 compounds, 8.8% hits | G9a H3K9 monomethylation, AlphaScreen, 2 h | Histone-lysine N-methyltransferase EHMT2 (Homo sapiens), Q96KQ7; further: potency means the concentration at half of the fitted maximal effect; on the % scale 0 is the no-effect control and ±100 the full control effect; nearly all actives have a fitted effect of over 75% in size
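Quantitative HTS format: methyltransferase activity on a biotin-tagged H3K9 peptide is measured by AlphaScreen, using a rabbit anti-monomethyl-H3K9 antibody with streptavidin donor and anti-IgG acceptor beads. Final levels are 20 nM enzyme, 500 nM peptide, 20 uM SAM; 2 h RT.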
JMJD2A Tudor: qHTS Assay for Inhibitors of JMJD2A-Tudor Domain; Potency, µM (titrated, usually from 114 µM), for the others: at the top dose activity change, negative = inhibition, actives largely listed as inhibitors; AID 504339, 2011; Lysine-specific demethylase 4A (Homo sapiens), O75164; 390,000 compounds, 4.4% hits; AlphaScreen JMJD2A-Tudor / H3K4me3 peptide binding; further: potency means the concentration at half of the fitted maximal effect; on the % scale 0 is the no-effect control and ±100 the full control effect; nearly all actives have a fitted effect of over 50% in size
HP1b chromo inh: HTS for Inhibitors of HP1-beta Chromodomain Interactions with Methylated Histone Tails; Chromobox protein homolog 1 (Homo sapiens), P83916; Potency, µM (top dose mostly 114 µM), for the others: top-dose activity change, negative = inhibition, usual class: inhibitors; 390,000 compounds, 0.56% hits; AlphaScreen HP1-beta / biotin-H3K9me3 peptide binding; AID 540317, 2011; further: potency means the concentration at half of the fitted maximal effect; nearly all actives have a fitted effect of over 70% in size
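AlphaScreen: HP1-beta (50 nM) preformed 30 min with biotin-H3(1-18)K9me3 peptide (50 nM) in PBS pH 7.4, 0.01% Tween-20. Compound added for 30 min at RT, then streptavidin donor/nickel chelate acceptor beads (10 ug/mL) for 30 min.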
PLK1 PBD block: qHTS for Inhibitors of PLK1-PDB (polo-like kinase 1 - polo-box domain): Primary Screen; AID 720504, 2013; Serine/threonine-protein kinase PLK1 (Homo sapiens), P53350; 360,000 compounds, 2.8% hits; Potency, µM, without a hit: max response, negative = inhibition, usual class: inhibitors; Plk1 PBD binding of FITC phosphopeptide, fluorescence polarization; further: potency means the concentration at half of the fitted maximal effect; series mostly up to about 57 µM; on the % scale 0 is the no-effect control and ±100 the full control effect; nearly all actives have a fitted effect of over 65% in size
PI5P4Ka inh: qHTS for Inhibitors of phosphatidylinositol 5-phosphate 4-kinase (PI5P4K); Phosphatidylinositol 5-phosphate 4-kinase type-2 alpha (Homo sapiens), P48426; PI5P4Kalpha enzyme, ADP-Glo luminescence, 60 min; active compounds read low; max response, %; 330,000 compounds, 1.2% hits; AID 652105, 2013; active means max response of -50% or lower; inconclusive means between -30% and -50%; inactive means -30% or higher; further: value at the top dose of about 77 µM; on the % scale 0 is the no-effect control and ±100 the full control effect
Target sequence (P48426 whole entry, looked up): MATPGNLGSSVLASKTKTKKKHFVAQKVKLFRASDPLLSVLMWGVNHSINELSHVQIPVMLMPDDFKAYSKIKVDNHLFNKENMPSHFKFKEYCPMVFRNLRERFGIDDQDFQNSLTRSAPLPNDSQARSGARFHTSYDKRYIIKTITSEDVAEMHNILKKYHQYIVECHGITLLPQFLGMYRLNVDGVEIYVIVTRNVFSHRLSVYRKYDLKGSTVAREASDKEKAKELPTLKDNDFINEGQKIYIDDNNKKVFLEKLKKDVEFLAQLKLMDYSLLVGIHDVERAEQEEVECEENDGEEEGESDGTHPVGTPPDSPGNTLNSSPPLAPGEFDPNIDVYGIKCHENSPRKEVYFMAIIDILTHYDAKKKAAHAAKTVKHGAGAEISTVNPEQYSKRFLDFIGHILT
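Compounds were pin-transferred onto PI5P4Kalpha and substrate in HEPES pH 7.4 buffer with EGTA, CHAPS and 5% DMSO. ATP (5 microM final) started the reaction, which ran 60 minutes at room temperature before ADP-Glo detection.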
BAZ2B block: qHTS Assay for Inhibitors of BAZ2B. 360,000 compounds, 4.4% hits. AlphaScreen BAZ2B-H3K14Ac peptide displacement. Potency, µM (doses to about 114 µM), without a hit: at the top dose activity change, negative = inhibition, usual class: inhibitors. Bromodomain adjacent to zinc finger domain protein 2B (Homo sapiens), Q9UIF8; further: potency means the concentration at half of the fitted maximal effect; on the % scale 0 is the no-effect control and ±100 the full control effect; nearly all actives have a fitted effect of over 60% in size
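Protein-peptide AlphaScreen: BAZ2B 50 nM, b-H3K14Ac 50 nM, 1x PBS pH 7.4 + 0.01% Tween-20. Preincubation 30 min RT; cpd 30 min RT (top 110 uM); beads 20 min RT, light-protected.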
Starred values were filed as active, the others as inactive; ? = inconclusive; nt = not tested or not shown; [ ] = remark or other dose. Unless noted, the call rests on the fitted dose curve; in most records, active means well fitted curve in the direction sought with a large enough effect; inconclusive means small, poorly fitted or top-dose-only effect, or another doubt; inactive means no such curve, though single readings can be large; an effect the other way counts as inactive or inconclusive.

SMILES	G9a block	JMJD2A Tudor	HP1b chromo inh	PLK1 PBD block	PI5P4Ka inh	BAZ2B block
CCOc1ccc2nc(SC3CC(=O)N(c4ccc(OC)cc4)C3=O)sc2c1 (stereo not drawn)	13µM*	1%[57.1 µM]	72%	-11%	-3	-2%
COc1ccc(CN2CCNC(=O)C2CC(=O)NC2CCC2)c(OC)c1 (stereo not drawn)	-18%	-8%	18%	-18%	-1	-13%
Cc1nc2ccc(NC(=O)C3COc4ccccc4O3)cc2s1 (stereo not drawn)	-49%	-9%	10%	-6%	3	-32%
Cc1cc(Cc2cc(C)c(N)cc2C)c(C)cc1N	nt	-28%	-1%	-12%	3	35µM*
COc1ccc(S(=O)(=O)N2CCCCCC2)cc1C(=O)N1CCCCC1	?	-4%	17%	-1%	4	?
COCCCN1C(=O)C(=O)/C(=C(/O)c2ccccc2)C1c1ccc2c(c1)OCO2 (stereo not drawn)	56µM*	?	20%	-5%	nt	-35%
Oc1ccc(-c2csc(Nc3ccc4c(c3)OCO4)n2)c(O)c1	nt	56µM*	?	-10%	-20	nt
Cc1cc(C)c(S(=O)(=O)/N=C2/C=C(SCC(=O)O)C(=O)c3ccccc32)cc1C	5.6µM*	25µM*	35µM*	0.84µM*	?	35µM*
Cc1cccc(NC(=O)c2cc(Cl)nc3ccccc23)n1	-3%	-12%	17%	-4%	4	1%
Cc1ccc(C(=O)N/N=C/c2ccc(-c3ccc(Br)cc3[N+](=O)[O-])o2)o1	nt	?	-30%	?	-18	?
CC(=O)Nc1cc(C(=O)N(C)Cc2ccccc2)ccc1S(=O)(=O)c1ccc(C)cc1	2%	-11%	19%	-8%	-3	-9%
Nc1ccc(C(=O)NC23CC4CC(CC(C4)C2)C3)cc1	nt	3%	31%	-6%	-2	?
COC(=O)C1=C(C(=O)OC)[C@@H]2N(C)c3ccc(OC)cc3[C@@]23C[C@@H](C(=O)OC)N(C(=O)NC2CCCCC2)C3=N1	nt	?	-10%	-23%	-3	nt
CCn1cc(S(=O)(=O)Nc2ncccn2)cn1	21%	-16%	22%	-7%	-5	2%
CCOC(=O)c1ccc(NS(=O)(=O)c2cc3c(cc2C)n(C)c(=O)c(=O)n3C)cc1	-4%[59 µM]	-6%	32%	nt	nt	0%
O=C1/C(=C/c2ccccc2)SC(=S)N1CC(=O)N1CCCCC1c1cccnc1 (stereo not drawn)	40µM*	35µM*	-15%	-15%	-8	32µM*
COc1cc(N2CCCC2)c(OC)cc1/C=C1/NC(=S)NC1=O	22µM*	-34%	-28%	23%	-26	?
COc1ccc(/C(O)=C2/C(=O)C(=O)N(CC3CCCO3)C2c2cccc(O)c2)cc1 (stereo not drawn)	?	50µM*	-4%	-9%	0	-26%
CC(C)CC(C(=O)Nc1oc(-c2ccco2)c(-c2ccco2)c1C#N)N1C(=O)c2ccccc2C1=O (stereo not drawn)	22µM*	?	-25%	-29%	-23	32µM*
CCn1c(SCc2ccccc2)nc2c1c(=O)[nH]c(=O)n2C	45µM*	10%	9%	?	-6	10%
Cc1ccc(Nc2nc3ccccc3s2)cc1	7%[59 µM]	-12%	16%	-6%	0	-2%
O=S(=O)(Nc1ccc(-c2ccc(N3CCCC3)nn2)cc1)c1cccc(C(F)(F)F)c1	3%[59 µM]	-17%	0%[57 µM]	nt	nt	0%
Cc1cccc(-n2c(CCn3nc(C)c([N+](=O)[O-])c3C)n[nH]c2=S)c1	0.45µM*	20µM*	24%	-16%	nt	-2%
COC(=O)CN1C(=O)[C@H]2[C@@H](c3ccc(C)o3)N3C(=O)CN(Cc4ccccc4)C(=O)[C@@]3(C)[C@H]2C1=O	45µM*	-22%	37%	-12%	-28	-22%

Source: PubChem BioAssay (National Center for Advancing Translational Sciences (NCATS))
